Rows were chosen to be rich in hits. Some 1.2% of all compounds tested hit in one or more screens of this group.
NCOA1 inh = SRC1 coactivator transcriptional activity inhibitors, primary screen, cell-based, luminescence; inhibition, % at 3.6 µM; actives 0.12% (n = 360,000); Nuclear receptor coactivator 1 (Homo sapiens), Q15788; HEK293 GAL4-SRC1 luciferase reporter;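 active means inhibition above the campaign mean plus 3 SD, with each screening campaign given its own cutoff, cut at about 60% in these data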;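 further: 0% = DMSO treated cells and 100% = gossypol at 36 µM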
NCOA3 inh = SRC3 coactivator transcriptional activity inhibitors, primary screen, cell-based, luminescence; Nuclear receptor coactivator 3 (Homo sapiens), Q9Y6Q9; HEK293 GAL4-SRC3 luciferase reporter; inhibition, % at 3.6 µM; actives 0.17% (n = 360,000);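 active means inhibition above a per-campaign cutoff, the mean of all compounds plus 3 SD, cut at about 60% in these data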;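 further: 0% = DMSO-treated cells and 100% = gossypol-treated cells at 36 µM; higher means less SRC3-driven luciferase light from the GAL4 reporter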
EBV LMP1 NFkB = EBV LMP1-driven NF-kappaB luciferase reporter inhibitors, primary screen, cell-based, luminescence, single point; LMP1-induced NF-kappaB luciferase reporter cells; inhibition, % at 12.5 µM; actives 0.69% (n = 350,000); in the data active means inhibition above about 41%; inconclusive means no clear call, values can overlap the other calls;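 further: 0% = neutral control wells and 100% = reference inhibitor control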
Shn3 inh set2 = reduction of Shn3 3'UTR firefly luciferase signal, primary screen, Schnurri-3 inhibitor project, cell-based, Clone20 osteoblasts, set 2; Clone20 osteoblast Shn3 3'UTR firefly luciferase, 24 h; inhibition, % at 12.5 µM; actives 0.52% (n = 360,000); AID 588674, 2011;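 active means mean inhibition of at least 75% with every replicate also reaching 75%; inconclusive means mean inhibition at least 75% but some replicate below; inactive means mean inhibition below 75%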;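 further: 0% = median of neutral control wells and 100% = pilot-screen positive control compound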
LRH-1 inv ag = LRH-1 (NR5A2) inverse agonists, primary screen, cell-based, luminescence, HEK293T, StAR-luciferase reporter | LRH-1 transfected, 24 h | inhibition, % at 3.6 µM | actives 0.13% (n = 360,000);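 active means inhibition above the mean inhibition of all tested compounds plus 3 SD, cut at about 73% in these data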;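 further: 0% = DMSO wells and 100% = reporter-only cells lacking LRH-1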
Target sequence (O00482 whole entry, looked up): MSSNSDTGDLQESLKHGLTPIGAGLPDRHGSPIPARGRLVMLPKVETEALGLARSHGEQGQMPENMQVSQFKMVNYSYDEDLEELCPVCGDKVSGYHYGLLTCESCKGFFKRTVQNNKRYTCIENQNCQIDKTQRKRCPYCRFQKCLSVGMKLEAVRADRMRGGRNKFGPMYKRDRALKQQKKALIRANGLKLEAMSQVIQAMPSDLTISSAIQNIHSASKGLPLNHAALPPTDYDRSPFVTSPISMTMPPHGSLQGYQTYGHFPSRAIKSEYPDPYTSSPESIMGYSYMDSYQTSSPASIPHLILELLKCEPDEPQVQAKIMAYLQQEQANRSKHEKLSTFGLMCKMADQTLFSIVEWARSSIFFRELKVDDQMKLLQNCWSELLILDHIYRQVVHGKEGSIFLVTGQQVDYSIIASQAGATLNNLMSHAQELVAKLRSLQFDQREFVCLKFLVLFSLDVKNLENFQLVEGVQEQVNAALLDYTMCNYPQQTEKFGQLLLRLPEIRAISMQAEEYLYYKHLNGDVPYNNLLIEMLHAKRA
SRC2 inh = inhibition of GAL4-SRC2 driven luciferase reporter, primary screen, SRC2 inhibitor project, cell-based, luminescence; HEK293 GAL4-SRC2 luciferase reporter; Nuclear receptor coactivator 2 (Homo sapiens), Q15596; actives 0.17% (n = 370,000); inhibition, % at 9 µM; AID 651957, 2012;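 active means inhibition above the mean inhibition of all tested compounds plus 3 SD, set per campaign, cut at about 52% in these data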;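 further: 0% = DMSO treated cells and 100% = cells given Gossypol at 36 µM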
* hit, by the source's call; ? = inconclusive; nt = no result shown.

SMILES | NCOA1 inh | NCOA3 inh | EBV LMP1 NFkB | Shn3 inh set2 | LRH-1 inv ag | SRC2 inh
Cc1ccc(N=c2c([N+](=O)[O-])nn(-c3ccc4c(c3)OCCO4)n2O)cc1F | 48.1 | 44.8 | 48.8* | 47.7 | -23.0 | 22.3
O=[N+]([O-])c1ccc(C(=S)N2CCN(Cc3ccccc3)CC2)cc1 | 9.8 | 20.0 | 1.2 | 5.3 | 8.9 | 2.7
O=S(=O)(c1ccc(Br)cc1Cl)N1CCN(CCO)CC1 | -21.4 | 6.7 | -8.4 | -15.5 | 8.9 | 13.8
COc1ccc([C@H]2CC(=O)C=C(c3ccc4c(c3)OCO4)C2)cc1OC | -2.4 | 0.1 | 0.9 | 86.2* | 9.3 | -2.2
CCn1c(SCC(=O)Nc2ccccc2-c2ccccc2)nnc1-c1ccc(Cl)cc1 | nt | nt | nt | nt | nt | -9.9
Cc1cc(Br)c2nc(-c3ccc(F)cc3)c(Cc3cccc(Cl)c3)n2c1 | nt | nt | nt | nt | nt | -27.2
C#CCN1CC(N(C)CCOC(=O)CC2C=CCC2)CS1(=O)=O (stereo unspecified) | nt | nt | nt | nt | nt | 6.3
CCCC(=O)NC(c1ccc2c(c1)OCO2)c1cc(Cl)c2cccnc2c1O (stereo unspecified) | 19.1 | 37.7 | 12.9 | 87.4* | -11.8 | nt
O=C(c1ccccc1)N1CCN(C(=O)N2CCOCC2)CC1 | 4.0 | 9.5 | -13.8 | 3.2 | -3.5 | 18.7
COC(=O)C1=C(C)N(Cc2ccc(C(F)(F)F)cc2)C(=NCc2ccc(C(F)(F)F)cc2)NC1c1ccccc1C(F)(F)F (stereo unspecified) | nt | nt | nt | nt | nt | -24.0
C(=C\c1ccccc1)/C=N/N1CCN(c2ccccn2)CC1 | -70.6 | -58.4 | 84.8* | -36.7 | -83.9 | -18.3
COc1ccc(-c2cc3nc4n(c(=O)c3s2)CCCCC4)cc1 | -69.3 | -78.5 | -20.4 | -9.9 | -115.7 | -36.4
NC(=O)c1cc2ccncc2c2ccccc12 | 81.5* | 64.9* | 35.2 | 6.4 | 41.9 | 56.3*
CCCC(=O)NC(c1ccc(Cl)cc1Cl)c1ccc2cccnc2c1O (stereo unspecified) | 28.4 | 36.9 | 62.8* | 92.4* | 27.2 | 36.0
Cn1c(/C=C/c2ccc([N+](=O)[O-])o2)nc2ccccc2c1=O | -18.8 | 19.0 | 87.7* | 96.5* | 13.0 | nt
CCCCNC(=O)NCCCN1CCN(c2ccc(F)cc2)CC1 | nt | nt | nt | nt | nt | 19.1
O=c1oc2ccccc2cc1-c1cn2cccnc2n1 | -106.8 | -91.7 | 28.6 | -10.0 | -120.1 | -49.9
COc1ccc2cc(C(N)=O)/c(=N\NC(=O)c3ccccc3)oc2c1 | -36.0 | -42.6 | 45.8* | 23.1 | -14.9 | -29.7
CCOC(=O)C1=CCN(S(=O)(=O)c2ccc(Br)cc2)C1c1cccc(Cl)c1 (stereo unspecified) | nt | nt | nt | nt | nt | 26.1
S=C(N/N=C/c1ccc2ncccc2c1)Nc1cccnc1 | 4.7 | 40.5 | 54.8* | 28.0 | -34.7 | 20.8
COC(=O)C[C@H]1CC[C@@H]2[C@@H](COc3ccc(NC(=O)Nc4ccccc4OC)cc3C(=O)N2C)O1 | nt | nt | nt | nt | nt | 13.1
COc1ccc2[nH]c3c(c2c1)CCN[C@]31C(=O)N(C)c2ccc(Br)cc21 | nt | nt | nt | nt | nt | 10.0
Cc1ccccc1OC(C)c1nc(-c2ccccc2)no1 (stereo unspecified) | -5.8 | -16.8 | -3.8 | -10.7 | 2.9 | -13.2
CCOc1ccc(-n2c(C)c(C(C)=O)c3cc(O)ccc32)cc1 | 61.1* | 56.4 | 27.4 | 3.7 | 3.7 | 4.1
c1ccc(-c2nnc(-c3ccccn3)c(-c3ccccn3)n2)nc1 | 5.5 | -1.6 | nt | -6.6 | -2.4 | -35.3
SMILES | NCOA1 inh | NCOA3 inh | EBV LMP1 NFkB | Shn3 inh set2 | LRH-1 inv ag | SRC2 inh
CCOC(=O)c1c(C)[nH]c(C2=NNC(=NC3CC3)SC2)c1C | 13.6 | 14.6 | 50.1* | 27.1 | -6.4 | nt
COc1cccc(CNc2nc(NCC3CC3)nc3ccsc23)c1OC | 6.1 | 21.0 | nt | 81.7* | 34.1 | 40.6
CCN(CC)c1ccc(/C=N/n2nnnc2N)c(O)c1 | -2.2 | -25.8 | 2.2 | -31.8 | -10.4 | -17.6
Cc1ccc(C(=O)O/N=C(\N)c2ccccn2)cc1 | -22.3 | -62.5 | 78.9* | 43.6 | -15.9 | 56.7*
CCCCCCN1C=CC(=C2C(=O)c3ccccc3C2=O)C=C1 | -62.2 | -1.1 | 52.8* | 68.3 | -68.2 | -13.8
Cc1cc(NC(=O)COc2cc(F)cc(F)c2)n(-c2ccccc2)n1 | nt | nt | nt | nt | nt | 13.8
CN(C)c1nc(-c2ccccn2)nnc1-c1ccccc1 | -10.5 | 11.1 | -17.9 | 92.7* | 32.3 | 18.1
CN(C)c1ccc(-c2nc3ncc(Cl)cc3[nH]2)cc1 | nt | nt | nt | nt | nt | 31.4
CCOc1ccc(N(CC(=O)Nc2c(C)n(C)n(-c3ccccc3)c2=O)S(=O)(=O)c2ccc3c(c2)N(C(=O)C2CCC2)CC3)cc1 | nt | nt | nt | nt | nt | -33.5
COC(=O)[C@]12C[C@H](CC(=O)NCCCCc3ccccc3)C(=O)N(Cc3ccco3)C1=C[C@H](C1CCCC1)O[C@@H]2C | nt | nt | nt | nt | nt | 2.2
CC(=O)n1cc(N(C(=O)CCl)c2ccccc2)c2ccccc21 | -18.4 | 19.6 | 7.3 | nt | 16.5 | 50.5
CC(=O)Nc1ccc(NC2=C/C(=N/S(=O)(=O)c3cccs3)c3ccccc3C2=O)cc1 | -3.9 | 80.3* | 2.2 | 96.3* | 26.4 | 42.7
C[C@H](O)[C@@H]1CN2CCc3ccc(-c4ccc5c(c4)OCO5)cc3[C@@H]2C[C@@H]1N(C)C(=O)c1cccc(Cl)c1 | nt | nt | nt | nt | nt | 7.5
COc1ccc(C(C(=O)NC2CCCCC2)N(C(=O)CCl)c2ccc(OC)cc2)cc1 (stereo unspecified) | -14.1 | 40.8 | ? | 91.8* | 1.9 | nt
OCCOCCN1CCN(C2=Nc3ccccc3Sc3ccccc32)CC1 | 5.0 | -9.4 | -4.2 | -1.9 | 10.5 | -18.5
COc1ccc(OC)c(-c2nnc3n2N=C(c2ccc(OC)c(OC)c2)CS3)c1 | -44.7 | 5.0 | 14.4 | 16.9 | 40.7 | 0.6
O=C(Nc1ccccc1)c1cn2ccccc2n1 | -57.5 | -58.3 | 42.2* | -18.7 | -104.0 | -2.4
Cc1ccccc1CNc1ccc(C(CC(N)=O)NC(=O)c2ccc(Br)cc2)cc1[N+](=O)[O-] (stereo unspecified) | 3.4 | 28.3 | 59.6* | 0.4 | -1.4 | 10.8
COc1cnc(-c2ccccn2)nc1N(C)C | -8.9 | 4.4 | 1.7 | 88.8* | -31.1 | 21.6
Cn1c(=NC(=O)C2CC2)sc2cccc(F)c21 | -91.4 | -47.6 | 59.8* | -52.8 | 8.6 | -27.4
CCc1ccc(-c2cn3nc(C)c(C)nc3n2)cc1 | -29.7 | -20.0 | 84.3* | 77.9 | -52.3 | 59.2*
C#CCNC(=O)C[C@H]1C[C@@]2(C(=O)OC)C(=C[C@H](C(C)(C)C)O[C@@H]2C)N(Cc2ccc3c(c2)OCO3)C1=O | nt | nt | nt | nt | nt | -0.5

Compound activity as filed in PubChem.
